Reference: PubChem BioAssay (NCATS)
Several values for one entry are separate records, joined by “and”; a condition that tells them apart may be missing. Equal values may be shown once. Records with an inconclusive call do not appear. Activity calls are given as the source filed them. Unless noted, calls come from the whole dose curve; as a rule, active = well fitted curve in the direction sought with a large enough effect; inconclusive = small, poorly fitted or top-dose-only effect, or another doubt; inactive = no such curve, though single readings can be large; an effect the other way counts as inactive or inconclusive.

Columns and labels:
[1] = AP1 Signaling Pathway (AID 357; active = well fitted curve in either direction with a large enough effect, not every such curve was filed as active;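 note: ME-180 reporter cells stimulated with EGF at its EC50 level; % is set by controls: 0 for no effect and ±100 for the full control effect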); details: ME-180 AP-1-bla reporter, EGF-induced, beta-lactamase ratio, 5 h; at 7.69 µM (top of the series) unless noted
In short: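 AP-1-bla ME-180 cells, Opti-MEM + 0.5% dialyzed FBS, plated overnight 37 °C. Cpd titration + EC50 EGF, 5 h 37 °C. CCF4 2.5 h RT; ex 405, em 460/530 ratio → %activity, AC50.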

[2] = NFAT Signaling Pathway (AID 444; active = well fitted curve in either direction with a large enough effect, not every such curve was filed as active;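 note: carbachol stimulus at about its EC50 of 1 µM final; % is set by controls: 0 for no effect and ±100 for the full control effect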); details: Jurkat NFAT-bla M1, carbachol, beta-lactamase ratio, 5 h; at 7.69 µM (top of the series) unless noted
In short: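 Jurkat cells carrying an NFAT-driven β-lactamase reporter and co-transfected muscarinic M1 receptor were treated with compound plus carbachol (1 uM final, an EC50 level) for 5 h at 37 °C. CCF4 loading followed for 1 h at RT; 460/530 nm ratio gave %activity.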

[3] = Stat Signaling Pathway (AID 446; active = well fitted curve in either direction with a large enough effect, not every such curve was filed as active;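 note: ME-180 cervical cancer cells given 40 pM IL-6 alongside compound; SIE-controlled beta-lactamase reporter measured as 460/530 nm FRET emission ratio; % is set by controls: 0 for no effect and ±100 for the full control effect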); details: ME-180 (cervical carcinoma) SIE beta-lactamase reporter, IL-6 stimulated, 5 h; at 7.69 µM (top of the series) unless noted
In short: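 Compound effects on IL-6-induced STAT reporter activity were measured in ME-180 cells. After overnight culture, cells were co-treated with 40 pM IL-6 for 5 hrs before beta-lactamase substrate loading at room temperature.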

[4] = target: Glucocorticoid receptor (Homo sapiens) (UniProt P04150); experiment: GR-GFP Redistribution (AID 450;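 active = compounds whose dose series gives a full or clear partial fitted curve of increased nuclear translocation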; note: potency is the fitted concentration of half-maximal effect); details: U2OS GR-GFP nuclear translocation, laser cytometry, 2 h
Chain of Glucocorticoid receptor (Homo sapiens) (P04150 whole entry, looked up, the tested form may be a part): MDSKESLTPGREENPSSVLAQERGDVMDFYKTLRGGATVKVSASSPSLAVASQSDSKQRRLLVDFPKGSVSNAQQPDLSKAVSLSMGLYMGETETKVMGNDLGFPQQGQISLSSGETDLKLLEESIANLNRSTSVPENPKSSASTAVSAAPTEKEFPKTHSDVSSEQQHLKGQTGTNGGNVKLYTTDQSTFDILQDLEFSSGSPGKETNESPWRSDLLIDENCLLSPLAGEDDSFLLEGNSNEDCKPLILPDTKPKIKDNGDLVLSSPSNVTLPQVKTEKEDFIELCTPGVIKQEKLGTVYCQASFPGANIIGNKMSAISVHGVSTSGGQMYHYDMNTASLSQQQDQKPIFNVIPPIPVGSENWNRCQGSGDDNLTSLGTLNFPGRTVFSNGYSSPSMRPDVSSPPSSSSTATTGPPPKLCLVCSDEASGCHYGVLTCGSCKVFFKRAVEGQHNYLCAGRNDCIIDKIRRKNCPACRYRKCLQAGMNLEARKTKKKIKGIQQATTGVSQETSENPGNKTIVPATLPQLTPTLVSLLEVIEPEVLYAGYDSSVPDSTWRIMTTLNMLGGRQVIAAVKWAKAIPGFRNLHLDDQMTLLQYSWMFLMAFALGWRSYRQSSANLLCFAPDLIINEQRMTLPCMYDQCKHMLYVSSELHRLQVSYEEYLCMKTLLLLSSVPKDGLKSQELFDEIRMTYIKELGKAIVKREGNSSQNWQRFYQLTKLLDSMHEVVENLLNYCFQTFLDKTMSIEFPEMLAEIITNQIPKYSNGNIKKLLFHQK

[5] = target: Glucocorticoid receptor (Homo sapiens) (UniProt P04150); experiment: GR-EFC Redistribution (AID 451; calls by dose curve; note: potency is the fitted concentration of half-maximal effect); details: CHO-K1 GR-EFC translocation, beta-gal luminescence, 2 h
In short: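 CHO-K1 cells stably expressing nuclear-localized β-gal enzyme acceptor and GR fused C-terminally to the enzyme donor fragment; ligand-driven nuclear translocation restores β-gal by complementation. Compounds titrated up to 46 uM final, 2 h at 37 °C; luminescence read.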

[6] = target: 3',5'-cyclic-AMP phosphodiesterase 4B (Homo sapiens) (UniProt Q07343); experiment: qHTS Assay for Inhibitors of PDE-IV (AID 607; active = well fitted activation curve with a large enough effect in the main read-out, with a control signal flat, not every such curve was filed as active; note: % of control where 0% means no effect)
Chain of 3',5'-cyclic-AMP phosphodiesterase 4B (Homo sapiens) (Q07343 whole entry, looked up): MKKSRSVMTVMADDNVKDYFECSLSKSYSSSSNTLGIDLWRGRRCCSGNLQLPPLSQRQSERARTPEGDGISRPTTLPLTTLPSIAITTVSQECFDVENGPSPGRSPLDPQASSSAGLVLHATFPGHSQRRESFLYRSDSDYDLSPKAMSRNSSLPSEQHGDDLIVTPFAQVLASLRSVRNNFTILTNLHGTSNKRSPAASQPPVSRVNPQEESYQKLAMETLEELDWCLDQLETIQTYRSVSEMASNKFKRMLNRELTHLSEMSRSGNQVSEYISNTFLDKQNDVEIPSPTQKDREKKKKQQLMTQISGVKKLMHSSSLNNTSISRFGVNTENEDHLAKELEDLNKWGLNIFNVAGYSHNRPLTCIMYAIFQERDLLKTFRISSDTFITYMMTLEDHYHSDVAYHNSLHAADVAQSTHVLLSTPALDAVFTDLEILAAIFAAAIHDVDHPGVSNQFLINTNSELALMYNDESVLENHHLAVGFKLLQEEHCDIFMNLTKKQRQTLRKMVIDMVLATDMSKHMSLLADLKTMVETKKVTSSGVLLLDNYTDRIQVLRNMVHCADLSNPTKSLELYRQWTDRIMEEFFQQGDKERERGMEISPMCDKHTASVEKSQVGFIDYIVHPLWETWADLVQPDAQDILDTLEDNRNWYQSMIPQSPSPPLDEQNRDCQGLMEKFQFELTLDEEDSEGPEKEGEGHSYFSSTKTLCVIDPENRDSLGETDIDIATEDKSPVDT
In short: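 ACTOne HEK293 cells carry a modified cAMP-gated CNG channel and express endogenous PDE4; plated 1000 cells/well, compounds up to 22.9 uM final. Membrane-potential dye fluorescence (ex 535/em 590) was read; parental cells received 10 uM forskolin + 100 uM RO 20-1724.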

[7] = target: Cytochrome P450 2C9 (Homo sapiens) (UniProt P11712); experiment: qHTS Assay for Inhibitors and Substrates of Cytochrome P450 2C9 (AID 883); note: potency is the fitted concentration of half-maximal effect; nearly all actives have a fitted effect of over 60% in size
In short: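 CYP2C9 deoxyluciferin hydroxylation, 37C, 60 min with NADPH regeneration; 10nM enzyme, 100uM Luciferin-H (KM). Glo detection reagent stopped reaction; luminescence normalized to sulphaphenazole (57uM) full inhibition.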

[8] = target: Cytochrome P450 2D6 (Homo sapiens) (UniProt P10635); experiment: qHTS Assay for Inhibitors and Substrates of Cytochrome P450 2D6 (AID 891); note: potency is the fitted concentration of half-maximal effect; nearly all actives have a fitted effect of over 60% in size
In short: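 Luminescent read-out of luciferin formed by 5 nM human CYP2D6 demethylating 30 uM Luciferin-ME EGE (Km level) over 60 min at room temperature after NADPH regeneration addition. Data normalized to full inhibition by 1.43 uM quinidine.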

[9] = qHTS Assay for Identification of Small Molecule Antagonists for Thrombopoietin (TPO) Signaling Pathway (AID 918); details: TPO-dependent cell signaling reporter, antagonist mode; note: potency is the fitted concentration of half-maximal effect; nearly all actives have a fitted effect of over 60% in size
In short: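 Luminescence read-out: GPIIb-promoter luciferase in Ba/F3 cells carrying human TPO receptor. Compounds added with 26 pM TPO (EC50), 24 hrs, 37 C, 5% CO2; cells deprived of IL-3 overnight beforehand. Inhibition of signal scored.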

[10] = target: Muscarinic acetylcholine receptor M1 (Rattus norvegicus) (UniProt P08482); experiment: qHTS Assay for Antagonists of Acetylcholine Muscarinic M1 Receptor: Measurement of IP-One Response (AID 944); note: nearly all actives have a fitted effect of over 75% in size; note: potency is the fitted concentration of half-maximal effect
Chain of Muscarinic acetylcholine receptor M1 (Rattus norvegicus) (P08482 whole entry, looked up): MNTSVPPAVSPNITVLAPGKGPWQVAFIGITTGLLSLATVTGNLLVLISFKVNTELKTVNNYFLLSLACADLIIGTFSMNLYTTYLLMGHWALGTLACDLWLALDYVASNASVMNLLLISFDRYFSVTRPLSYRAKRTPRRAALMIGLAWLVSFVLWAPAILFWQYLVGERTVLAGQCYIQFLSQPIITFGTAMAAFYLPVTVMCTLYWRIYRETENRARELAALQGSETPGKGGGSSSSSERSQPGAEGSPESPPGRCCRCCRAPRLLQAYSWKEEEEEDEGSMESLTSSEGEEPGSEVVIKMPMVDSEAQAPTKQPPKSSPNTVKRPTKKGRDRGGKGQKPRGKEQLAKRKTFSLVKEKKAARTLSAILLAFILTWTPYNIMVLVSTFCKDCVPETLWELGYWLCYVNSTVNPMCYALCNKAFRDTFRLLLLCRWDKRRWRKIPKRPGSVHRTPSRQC
In short: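 Read-out: HTRF competition between d2-IP1 and Eu-cryptate anti-IP1 antibody, emission 620 and 665 nm. Stimulus was carbachol, EC80 (200 nM), for 30 min in M1-CHO cells (rat receptor), after 10 min compound pre-treatment.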

[11] = target: Pyruvate kinase (Leishmania mexicana) (UniProt Q27686); experiment: qHTS Validation Assay for Inhibitors of Leishmania Mexicana Pyruvate Kinase (AID 945);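 note: 0% = DMSO only neutral control wells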
Chain of Pyruvate kinase (Leishmania mexicana) (Q27686 2-499 E452W): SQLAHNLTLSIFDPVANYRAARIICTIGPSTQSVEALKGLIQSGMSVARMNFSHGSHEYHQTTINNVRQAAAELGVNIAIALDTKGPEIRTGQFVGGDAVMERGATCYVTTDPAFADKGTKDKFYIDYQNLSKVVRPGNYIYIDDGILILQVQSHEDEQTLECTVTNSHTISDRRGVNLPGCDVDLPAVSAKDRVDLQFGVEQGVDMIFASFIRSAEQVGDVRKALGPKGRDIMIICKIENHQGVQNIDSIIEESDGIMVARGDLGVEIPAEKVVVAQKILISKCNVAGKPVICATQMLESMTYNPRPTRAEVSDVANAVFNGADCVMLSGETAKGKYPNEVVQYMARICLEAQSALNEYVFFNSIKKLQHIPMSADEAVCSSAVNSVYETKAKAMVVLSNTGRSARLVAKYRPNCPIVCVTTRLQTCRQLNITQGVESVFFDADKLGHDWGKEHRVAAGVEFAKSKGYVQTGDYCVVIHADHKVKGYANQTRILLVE
In short: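 Eight-point qHTS titrations in triplicate, data normalized to DMSO neutral control. Reaction: 0.2 nM LmPYK E451W mutant, 0.5 mM PEP, 0.1 mM ADP, 7 mM MgCl2, pH 7.2, one hour at room temperature; luminescent ATP detection.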

[12] = target: Pyruvate kinase PKM (Homo sapiens) (UniProt P14618); experiment: qHTS Assay for Activators of Human Muscle Pyruvate Kinase (AID 954; active = well fitted curve in the direction sought with a large enough effect, not every such curve was filed as active;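 note: 0% = uninhibited enzyme and -100% = no enzyme or full thiadiazolimine inhibition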)
Chain of Pyruvate kinase PKM (Homo sapiens) (P14618 whole entry, looked up): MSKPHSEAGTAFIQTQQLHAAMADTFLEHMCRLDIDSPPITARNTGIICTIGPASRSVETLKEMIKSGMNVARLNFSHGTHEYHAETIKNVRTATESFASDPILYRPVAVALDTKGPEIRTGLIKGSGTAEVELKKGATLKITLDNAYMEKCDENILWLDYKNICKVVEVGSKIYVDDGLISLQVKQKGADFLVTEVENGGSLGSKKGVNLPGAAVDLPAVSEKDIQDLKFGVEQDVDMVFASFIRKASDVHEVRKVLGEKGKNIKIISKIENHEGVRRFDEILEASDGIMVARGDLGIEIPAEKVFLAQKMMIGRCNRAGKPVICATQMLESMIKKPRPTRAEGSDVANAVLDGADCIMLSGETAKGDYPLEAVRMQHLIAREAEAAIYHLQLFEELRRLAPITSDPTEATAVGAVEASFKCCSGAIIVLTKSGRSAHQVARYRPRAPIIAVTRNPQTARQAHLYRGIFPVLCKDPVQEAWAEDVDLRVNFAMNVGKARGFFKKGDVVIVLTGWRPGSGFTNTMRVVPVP
In short: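 A coupled luminescent readout tracked ATP made from ADP by purified PKM2. Final conditions included 0.1 nM enzyme, PEP and ADP at 0.5 and 0.1 mM, pH 7.2 imidazole buffer with BSA, and a one-hour room-temperature reaction.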

[13] = target: Alpha-galactosidase A (Homo sapiens) (UniProt P06280); experiment: Counterscreen for Glucocerebrosidase Inhibitors: qHTS Assay for Human alpha-Galactosidase at pH 4.5 (AID 992); note: 0% is about no effect
Chain of Alpha-galactosidase A (Homo sapiens) (P06280 whole entry, looked up): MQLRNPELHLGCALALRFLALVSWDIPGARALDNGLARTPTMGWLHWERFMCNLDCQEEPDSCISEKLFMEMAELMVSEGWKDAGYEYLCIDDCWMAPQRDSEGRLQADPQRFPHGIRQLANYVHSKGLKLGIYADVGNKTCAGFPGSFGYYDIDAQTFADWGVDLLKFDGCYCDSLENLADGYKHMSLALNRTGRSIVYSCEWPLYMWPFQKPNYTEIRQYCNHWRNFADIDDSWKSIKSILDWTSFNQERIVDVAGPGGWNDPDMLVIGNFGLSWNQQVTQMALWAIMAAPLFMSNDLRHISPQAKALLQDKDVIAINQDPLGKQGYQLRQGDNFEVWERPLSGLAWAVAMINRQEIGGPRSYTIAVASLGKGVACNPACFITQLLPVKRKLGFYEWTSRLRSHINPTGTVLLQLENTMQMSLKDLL
In short: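 Citrate buffer pH 4.5, Tween-20 0.005%. Enzyme 2 nM, substrate 80 uM, 20 min RT. Stop pH 10. Fluorescence Ex 365/Em 440. AC50 by Hill fit.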

[14] = target: alpha-glucosidase (Oryza sativa, rice) (UniProt Q653V4); experiment: Counterscreen for Glucocerebrosidase Inhibitors: qHTS Assay for Rice alpha-Glucosidase at pH 5.0 (AID 997);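 note: 0% = full activity with enzyme and -100% = basal without enzyme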
In short: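 Endpoint fluorogenic assay at pH 5.0: compounds (0.7 nM to 77 uM) titrated against 4 nM rice enzyme and 400 uM 4-MU-alpha-glucoside for 20 min at room temperature; NaOH/glycine stop, read ex 365/em 440 nm, Hill-fitted AC50.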

[15] = target: Mitogen-activated protein kinase 10 (Mus musculus) (UniProt Q61831); experiment: JNK3 AlphaScreen Assay (AID 530; active = well fitted curve in either direction with a large enough effect, not every such curve was filed as active;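 note: kinase came from lysate of stimulated human HepG2 cells; signal reports phosphorylation of biotinylated GST-cJun 1-79 at Ser73 with 10 µM ATP; % is set by controls: 0 for no effect and ±100 for the full control effect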)
In short: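 Biotinylated GST-cJun(1-79) served as substrate for JNK3 in HepG2 lysates stimulated with IL-1beta and TNF-alpha. ATP was 10 uM final, pH 7.6. Ser73 phosphorylation was quantified by AlphaScreen (680 nm excitation).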

[16] = target: Guanine nucleotide-binding protein G(i) subunit alpha-1 (Homo sapiens) (UniProt P63096); experiment: qHTS Assay for Inhibitors of RGS12 GoLoco Motif Activity (Green Fluorophore) (AID 879);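 note: 0% = labeled peptide with Gαi1 and full inhibition = labeled peptide alone without protein; negative values mean loss of peptide binding seen as reduced polarization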
Chain of Guanine nucleotide-binding protein G(i) subunit alpha-1 (Homo sapiens) (P63096 whole entry, looked up): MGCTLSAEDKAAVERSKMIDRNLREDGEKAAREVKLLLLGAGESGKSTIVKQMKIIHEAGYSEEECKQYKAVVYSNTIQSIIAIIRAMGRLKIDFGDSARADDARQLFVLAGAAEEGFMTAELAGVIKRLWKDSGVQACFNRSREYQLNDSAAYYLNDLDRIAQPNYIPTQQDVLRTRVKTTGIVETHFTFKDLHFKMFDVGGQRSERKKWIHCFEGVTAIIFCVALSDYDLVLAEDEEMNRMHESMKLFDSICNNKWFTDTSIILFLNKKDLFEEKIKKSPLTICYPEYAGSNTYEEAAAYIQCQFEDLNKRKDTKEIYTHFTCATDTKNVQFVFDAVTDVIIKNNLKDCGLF
In short: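 A drop in FITC polarization marked displacement of the FITC-tagged RGS12 GoLoco peptide (10 nM) from Gαi1 (50 nM). Compounds were incubated 10 min at room temperature in Tris pH 7.5 buffer containing 150 mM NaCl, 0.1 mM GDP and 0.05% NP40; unlabeled peptide titration served as control.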

[17] = qHTS Assay for Identification of Small Molecule Agonists for Thrombopoietin (TPO) Signaling Pathway (AID 917); note: % is set by controls: 0 for no effect and ±100 for the full control effect
In short: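 Quantitative HTS for pathway activators: compounds were pin-transferred onto IL-3-starved Ba/F3 cells expressing human TPO receptor, TPO was added at its EC50 (26 pM final), and after 24 hrs at 37 C reporter luciferase was measured.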

[18] = target: Cytochrome P450 1A2 (Homo sapiens) (UniProt P05177); experiment: p450-cyp1a2 (AID 410; calls by dose curve; note: potency is the fitted concentration of half-maximal effect)
Chain of Cytochrome P450 1A2 (Homo sapiens) (P05177 whole entry, looked up): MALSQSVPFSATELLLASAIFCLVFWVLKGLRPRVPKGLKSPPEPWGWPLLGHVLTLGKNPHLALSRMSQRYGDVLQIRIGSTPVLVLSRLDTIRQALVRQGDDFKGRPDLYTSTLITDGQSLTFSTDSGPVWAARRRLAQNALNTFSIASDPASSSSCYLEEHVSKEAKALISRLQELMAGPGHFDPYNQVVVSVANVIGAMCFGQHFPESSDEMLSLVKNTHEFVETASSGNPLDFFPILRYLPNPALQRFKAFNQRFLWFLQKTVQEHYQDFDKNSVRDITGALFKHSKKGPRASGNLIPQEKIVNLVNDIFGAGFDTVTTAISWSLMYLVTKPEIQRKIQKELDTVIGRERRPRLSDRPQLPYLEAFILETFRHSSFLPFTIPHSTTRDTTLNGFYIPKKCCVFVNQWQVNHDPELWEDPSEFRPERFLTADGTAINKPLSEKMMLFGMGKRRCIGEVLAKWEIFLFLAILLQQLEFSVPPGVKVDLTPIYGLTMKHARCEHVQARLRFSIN
In short: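 20nM CYP1A2, 100uM Luciferin-ME (=Km), 100mM KPO4; cpd 10 min RT; +NADPH regen, 60 min RT; stop/detect 20 min; luminescence. Normalized to furafylline 57 uM = full inhibition.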

[19] = target: Cytochrome P450 3A4 (Homo sapiens) (UniProt P08684); experiment: qHTS Assay for Inhibitors and Substrates of Cytochrome P450 3A4 (AID 884); note: % is set by controls: 0 for no effect and ±100 for the full control effect; nearly all actives have a fitted effect of over 50% in size
Chain of Cytochrome P450 3A4 (Homo sapiens) (P08684 whole entry, looked up): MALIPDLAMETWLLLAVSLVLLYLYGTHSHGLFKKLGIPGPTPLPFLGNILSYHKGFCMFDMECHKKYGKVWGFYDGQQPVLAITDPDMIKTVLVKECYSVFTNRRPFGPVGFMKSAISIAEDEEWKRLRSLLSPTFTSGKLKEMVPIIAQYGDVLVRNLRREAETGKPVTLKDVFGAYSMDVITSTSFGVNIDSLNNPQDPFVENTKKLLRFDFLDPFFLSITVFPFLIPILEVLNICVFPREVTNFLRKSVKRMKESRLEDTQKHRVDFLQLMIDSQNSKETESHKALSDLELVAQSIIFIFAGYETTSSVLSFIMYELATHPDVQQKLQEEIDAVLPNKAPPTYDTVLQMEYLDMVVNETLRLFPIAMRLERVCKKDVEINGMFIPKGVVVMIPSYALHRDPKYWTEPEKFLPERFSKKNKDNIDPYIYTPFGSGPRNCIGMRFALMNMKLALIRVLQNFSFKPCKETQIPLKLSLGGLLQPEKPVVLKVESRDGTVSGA
In short: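 Luminescent readout of luciferin produced by CYP3A4 (20 nM) dealkylation of Luciferin-PPXE, 25 uM (its KM). NADPH-driven reaction ran 60 min at RT after 10 min compound preincubation; data scaled to 57 uM ketoconazole as 100% inhibition.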

[20] = target: Cytochrome P450 3A4 (Homo sapiens) (UniProt P08684); experiment: qHTS Assay for Activators of Cytochrome P450 3A4 (AID 885); note: potency is the fitted concentration of half-maximal effect; nearly all actives have a fitted effect of over 65% in size
In short: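 CYP3A4 activity: Luciferin-PPXE O-dealkylation, 25uM substrate, 200mM KPO4, RT throughout. Read-out is luciferase luminescence; higher values reflect activation.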

[21] = target: Muscarinic acetylcholine receptor M1 (Rattus norvegicus) (UniProt P08482); experiment: qHTS Assay for Antagonists of Acetylcholine Muscarinic M1 Receptor: Kinetic Measurement of Intracellular Calcium Response (AID 943); note: nearly all actives have a fitted effect of over 75% in size; note: potency is the fitted concentration of half-maximal effect;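 for activity change, negative = inhibition: Fluo-4 calcium signal as peak divided by basal fluorescence over 4 min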
In short: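 Read-out: peak over basal Fluo-4 fluorescence, kinetic at 1 Hz for 4 min after EC80 carbachol (100 nM final). Rat M1-CHO cells, dye loaded 1 h at 37C, compound added 10 min before agonist.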

[22] = qHTS Assay for Identification of Small Molecule Antagonists for NFkB Signaling Pathway (AID 895; active = well fitted inhibition curve with a large enough effect in the signal ratio, with a control signal flat, not every such curve was filed as active; the % refers to the signal ratio; note: % is set by controls: 0 for no effect and ±100 for the full control effect)
In short: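 NFkB-bla ME-180 cervical carcinoma cells with beta-lactamase reporter under NFkB response element; compounds added, then TNF alpha at 10 pM final (EC50), 5 h at 37 C. LiveBLAzer substrate 2 h, room temperature; emission 460/530 nm at 405 nm excitation.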

CC(C)(C)[C@@]1(O)CCN2C[C@@H]3c4ccccc4CCc4cccc(c43)[C@@H]2C1
inactive: activity change, negative = inhibition [1] -4.55% [at 38 µM] and 8.62% [at 38 µM] | activity change, negative = inhibition [2] -14.6% [at 38 µM] and -5.47% [at 38 µM] | activity, negative = inhibition [3] -1.04% [at 38 µM] and -27.5% [at 38 µM] | Potency [4] > 46 µM | Potency [5] > 46 µM | Potency [6] | Potency [10] | outcome [11] | outcome [12] | outcome [13] | Potency [14]
active: Potency [7] 1.58 µM | Potency [8] 79.4 nM and 501 nM | Potency [9] 12.6 µM

COC(=O)[C@H]1[C@H]2C[C@H]3c4[nH]c5ccccc5c4CCN3C[C@@H]2CC[C@@H]1O
inactive: activity change, negative = inhibition [1] 3.48% [at 38 µM] and 8.69% [at 38 µM] | activity change, negative = inhibition [2] -14.1% [at 38 µM] | activity, negative = inhibition [3] 1% [at 38 µM] and -19.7% [at 38 µM] | Potency [15] | Potency [6] | outcome [16] | outcome [17] | outcome [12] | outcome [13] | Potency [14]

C[C@@H](CN1CCC(Cc2ccccc2)CC1)[C@H](O)c1ccc(O)cc1
inactive: activity change, negative = inhibition [1] 7.29% [at 38 µM] | activity, negative = inhibition [3] -25.3% [at 38 µM] | Potency [4] > 46 µM | Potency [5] > 46 µM | Potency [15] | Potency [6] | Potency [19] | outcome [17] | outcome [12] | outcome [13] | Potency [14]
active: Potency [18] 12.6 µM | Potency [20] 10 µM | Potency [21] 5.62 µM | Potency [10] 7.08 µM

COc1c2c(nc3ccccc13)O[C@@H]([C@@](C)(O)CO)C2
inactive: activity change, negative = inhibition [2] -2.6% [at 38 µM] | Potency [4] > 46 µM | Potency [5] > 46 µM | Potency [15] | Potency [6] | outcome [16] | Potency [22] | Potency [21] | Potency [10] | outcome [11] | outcome [12] | outcome [13] | Potency [14]
active: Potency [18] 15.8 µM

O=C(NCc1cccs1)O[C@H]1C[C@H]2CC[C@@H]1C2
inactive: activity change, negative = inhibition [1] 19.6% | activity change, negative = inhibition [2] 16.7% | activity, negative = inhibition [3] 8.46% | Potency [4] > 46 µM | Potency [5] > 9.22 µM | Potency [15] | Potency [6]

O[C@H](CN1CCN(c2cccc(Cl)c2)CC1)C(c1ccccc1)c1ccccc1
active: Potency [18] 12.6 µM | Potency [20] 7.94 µM
inactive: activity change, negative = inhibition [1] -10.5% [at 38 µM] | activity, negative = inhibition [3] 24.9% [at 38 µM] | Potency [4] > 46 µM | Potency [5] > 46 µM | Potency [15] | Potency [6] | outcome [16] | Potency [19] | outcome [17] | Potency [10] | outcome [11] | outcome [12] | outcome [13] | Potency [14]
